Among the data in PubChem BioAssay are z-score values, retold here.

SMILES strings stand for the structures. Unmarked numbers belong to inactive results.

The test in a line: basal 3T3-L1 adipocyte mitochondrial potential changes, profiling panel, cell-based, JC-1 fluorescence, 3T3-L1 adipocytes, 24 h, 100 nL compound (AID 1168). Note: test concentration not given here. The following applies: JC-1 mitochondrial fluorescence, higher = more signal, called active from +8 up or from −8 down.
Consider `COc1ccc(C#Cc2ccc3c(c2)[C@]2(C(=O)N3)[C@H](c3ccc(O)cc3)N3[C@H](c4ccccc4)[C@H](c4ccccc4)OC(=O)[C@H]3[C@@H]2C(=O)O)cc1`, for which the z-score is -0.742.

For the molecule `COC(=O)[C@@]1(Cc2ccccc2)[C@H]2c3cc(C(=O)N(C)C)n(CCN4CNCC4=O)c3C[C@H]2CN1C(=O)c1ccccc1`, the z-score is -0.179.

For `O=C1OCC=C[C@H]2OC34C=CCN(Cc5ccccc5)C(=O)[C@H]3N(CCCCCCO)C(=O)[C@@H]4[C@@H]12` (stereo not given in full), the z-score is -0.173.

As to `COc1cc2c(cc1OC)CN(C(=O)[C@@H]1[C@H]3C(=O)O[C@H](c4ccccc4)[C@H](c4ccccc4)N3[C@H](c3ccc(OCCO)cc3)[C@@]13C(=O)Nc1ccccc13)CC2`, the z-score is 0.876.

As to `COCCOC(=O)N1C(=O)[C@@]2(c3cc(C#CC4=CCCCC4)ccc31)[C@H](C(=O)N1CCCCCCC1)[C@H]1C(=O)O[C@H](c3ccccc3)[C@H](c3ccccc3)N1[C@@H]2c1ccc(O)cc1`, the z-score is 1.02.

For `C=CCC(OC(C)=O)[C@@H]1[C@@H](N(Cc2cc3ccccc3o2)C(=O)Cc2ccc(F)cc2)c2cc(OCCCO)ccc2N1C(=O)c1ccc2ccccc2c1` (stereo not given in full), the z-score was 0.0661.

With `CCOC(=O)C[C@H]1[C@H](OC(=O)Cc2ccc3c(c2)OCO3)[C@@H](NC(=O)Cc2ccc(OC)cc2)c2cc(OCCCO)ccc2N1C(=O)c1ccc2ccccc2n1`, the z-score was 0.929.

In the case of `COCCOC(=O)N1C(=O)[C@@]2(c3cc(C#Cc4ccc(OC)cc4)ccc31)[C@H](c1ccc(O)cc1)N1[C@H](c3ccccc3)[C@H](c3ccccc3)OC(=O)[C@H]1[C@@H]2C(=O)N1CCCCCCC1`, the z-score is 1.18.

Turning to `COC(=O)[C@@]1(Cc2ccccc2)[C@H]2c3cc(C(=O)N(C)C)n(Cc4c(CO)[nH]cc(C)c4=O)c3C[C@H]2CN1C(=O)c1ccccc1`, the z-score is -0.235.

As for `CN(C)C(=O)[C@]1(CCS(=O)(=O)c2ccccc2)N=C(c2ccc(OCCCO)cc2)O[C@@H]1c1ccccc1N=[N+]=[N-]`, the z-score was -0.00563.

On to `CCCCCCc1nc(-c2cc(C)c(OC)c(C)c2)c(C)c2c1[Si](C(C)C)(C(C)C)OC2`, for which the z-score is 0.354.

Take `CC(C)C[C@@H]1NC(=O)[C@@H]2C[C@H](C(=O)NCCCCCN)[C@H](c3ccc(O)cc3)N2C1=O`: the z-score is -0.259.

For `C[C@H]1NC(=O)[C@@]23C(=O)N[C@@H](Cc4ccccc4)C2[C@H](C)[C@@]2(C)O[C@H]2C3/C=C/C/C=C\CNC(=O)[C@H](Cc2ccccc2)NC1=O` (stereo not given in full), the z-score was -0.588.

For the molecule `C=CC[C@]1(C(=O)NCCN2CCOCC2)N=C(c2ccc(OCCCO)cc2)O[C@H]1c1ccccc1CN=[N+]=[N-]`, the z-score was 0.0141.

For `O=C1O[C@H](c2ccccc2)[C@H](c2ccccc2)N2[C@H]1[C@@H](C(=O)Nc1nc3ccccc3s1)[C@]1(C(=O)Nc3ccccc31)[C@H]2c1ccc(OCCO)cc1`, the z-score was 3.24.

Turning to `CN1C(=O)C2C=CC(C(O)c3cccc(O)c3)N(Nc3ccccc3)C2C1=O` (stereo not given), the z-score was 0.548.

On to `C=C(COC)/C(=C/C[C@H](OC(=O)c1ccncc1)c1ccccc1OCCO)c1cnc2ccccc2c1`, for which the z-score was -0.296.

Consider `[N-]=[N+]=Nc1ccccc1[C@@H]1OC(c2ccc(OCCCO)cc2)=N[C@]1(Cc1ccccc1)C(=O)NCC(O)CO` (stereo not given in full), for which the z-score is 0.778.

For the molecule `CCOc1cc(C(O)C2C=CC3C(=O)N(C)C(=O)C3N2Nc2ccccc2)ccc1O` (stereo not given), the z-score was -0.725.

On to `CCOC(=O)C1=C[C@@H](c2ccccc2)N(S(=O)(=O)c2ccc(C)cc2)[C@H]1c1ccccc1Cl`, for which the z-score is 0.422.

As to `COC(=O)c1c2oc(c1C(=O)OC)C(=O)N(Cc1ccccc1)Cc1cn(nn1)C[C@H](Cc1ccccc1)NC(=O)N[C@H](CO)CC2`, the z-score is -0.397.

With `O=C(CS)NCCCCCNC(=O)[C@@H]1C[C@@H]2C(=O)N3CCC[C@H]3C(=O)N2[C@@H]1c1cccc(OCCO)c1`, the z-score is 0.0369.

As to `C=C[C@@H](COC(C)=O)N(C(=O)OC(C)(C)C)S(=O)(=O)c1ccc(Br)cc1`, the z-score is 0.122.

For the molecule `COc1cccc(/C=C/C=O)c1`, the z-score was 0.532.

In the case of `COc1ccc(CN(C2=CC[C@@]3(C(N)=O)C(=O)C(Cl)=C(Cl)C(=O)[C@@]3(C#N)C2)S(=O)(=O)c2ccc(Br)cc2)cc1`, the z-score is -0.689.

Turning to `O=C1O[C@@H](c2ccccc2)[C@@H](c2ccccc2)N2[C@@H](c3ccc(O)cc3)[C@]3(C(=O)Nc4ccc(C#CC5=CCCCC5)cc43)[C@@H](C(=O)NC[C@H](O)c3ccccc3)[C@H]12`, the z-score was 1.33.

Regarding `Cc1ccccc1C(O)C1C=CC2C(=O)N(C)C(=O)C2N1N(c1ccccc1)c1ccccc1` (stereo not given), the z-score is -0.41.

For `CCOC(=O)[C@H]1[C@@H]2C(=O)N3CCC[C@H]3[C@H](O[Si](C(C)C)(C(C)C)C(C)C)[C@H]2C=C2CCN(S(=O)(=O)c3ccc(C)cc3)C[C@H]21`, the z-score was -0.603.

As for `CC(CO)N1C(=O)[C@@H]2[C@H]3C(=O)OCC=C[C@H]3OC23C=CCN(C(C)(C)C)C(=O)[C@@H]13` (stereo not given in full), the z-score was -0.172.

For `O=C1C2C=CC(C(O)c3ccccc3)N(Nc3ccccc3F)C2C(=O)N1c1ccccc1` (stereo not given), the z-score was -0.0776.

`COCCOC(=O)N1C(=O)[C@@]2(c3cc(C#CC4=CCCCC4)ccc31)[C@H](c1ccc(O)cc1)N1[C@H](c3ccccc3)[C@H](c3ccccc3)OC(=O)[C@H]1[C@@H]2C(=O)N1CCN(c2ncccn2)CC1`: the z-score was 1.87.

As to `CC(C)C(=C=CC[C@H](O)c1cccc(OCCO)c1)C[C@H](O)c1cc(Cl)cc(Cl)c1O`, the z-score was 0.375.

`O=C(NCc1ccccc1)[C@@H]1c2ccccc2C(=O)N(Cc2ccccc2C(F)(F)F)[C@H]1c1ccc(CO)cc1`: the z-score is -0.182.

As for `CC(C)Cc1ccc(CN2CC[C@@H](NC(=O)Nc3ccccc3)C2)cc1`, the z-score was 0.465.

On to `CCC(CC)C(O)C1C=CC2C(=O)N(c3ccccc3)C(=O)C2N1Nc1ccc(C(C)C)cc1` (stereo not given), for which the z-score was 0.261.
